The nature of assay [1]: antimalarial activity against Dd2 strain (AID 2302;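 active = growth inhibition above 50% at the single 2 µM test dose, taken to imply half-maximal potency below 2 µM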;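 also: 0% = DMSO untreated growth and 100% = chloroquine plus artemisinin killed control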). The note with it: P. falciparum Dd2 in RBCs, LDH growth readout, 72 h; at 2 µM; hits give high values.
A short description of assay [2]: HepG2 cytotoxicity, primary screen, cytotoxicity control for P. falciparum antimalarial project, cell-based, ATP luminescence (AID 2303;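 active = inhibition above 50%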;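 also: 0% = DMSO wells and 100% = digitonin-killed cells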). The note with it: HepG2 viability, 24-48 h, at 10 µM, hits give high values.
In assay [3] the target is L-lactate dehydrogenase (Plasmodium falciparum (isolate CDC / Honduras)) (UniProt Q27743). The experiment in a line: PfLDH activity inhibition – cell lysate, 3D7 strain, counter-screen for P. falciparum growth inhibition project (AID 2304).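 Also: 0% = vehicle and 100% = reference inhibitor.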 Conditions: P. falciparum 3D7 crude extract, LDH APAD/NBT absorbance; at 2 µM; hits give high values. For orientation: A counterscreen serves to expose hits that act by an unwanted route or on another target.
L-lactate dehydrogenase (Plasmodium falciparum (isolate CDC / Honduras)), sequence (Q27743 whole entry, looked up): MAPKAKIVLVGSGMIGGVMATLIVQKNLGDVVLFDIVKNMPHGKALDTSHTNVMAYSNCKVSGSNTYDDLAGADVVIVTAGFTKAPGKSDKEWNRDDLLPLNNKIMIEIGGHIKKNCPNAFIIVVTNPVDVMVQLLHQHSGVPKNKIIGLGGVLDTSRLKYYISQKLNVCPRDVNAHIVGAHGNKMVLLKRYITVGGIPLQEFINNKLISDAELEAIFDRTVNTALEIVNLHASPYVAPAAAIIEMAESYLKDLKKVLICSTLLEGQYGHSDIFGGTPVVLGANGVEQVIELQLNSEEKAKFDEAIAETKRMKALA

The nature of assay [4]: inhibition of 3D7 malaria parasite growth – strain 3D7 (AID 2306).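 Also: 0% = DMSO wells and 100% = chloroquine plus artemisinin control wells.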 Conditions: P. falciparum 3D7 erythrocytic growth, LDH absorbance, 72 h; at 2 µM; hits give high values.
Assay [5] has as its target Calcium-dependent protein kinase 1 (Plasmodium falciparum (isolate 3D7)) (UniProt P62344). The experiment in a line: PfCDPK1 kinase inhibitors, biochemical, TCAMS library (AID 1159585; cut-off not given, nearly all actives have IC50 up to about 0.98 µM;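 also: inhibitors leave more ATP so luminescence rises with inhibition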). Conditions: recombinant PfCDPK1, Kinase-Glo ATP depletion luminescence. (Kinase-Glo measures the ATP left after a reaction by luminescence.)
Assay [6] deals with Plasmodium falciparum protein kinase 6 (PK6, PF3D7_1337100) (UniProt Q8IDW1). The experiment in a line: PfPK6 kinase inhibitors, biochemical, TCAMS library (AID 1159586). Conditions: recombinant PfPK6, Kinase-Glo ATP depletion luminescence.
Plasmodium falciparum protein kinase 6 (PK6, PF3D7_1337100), sequence (Q8IDW1 1-305): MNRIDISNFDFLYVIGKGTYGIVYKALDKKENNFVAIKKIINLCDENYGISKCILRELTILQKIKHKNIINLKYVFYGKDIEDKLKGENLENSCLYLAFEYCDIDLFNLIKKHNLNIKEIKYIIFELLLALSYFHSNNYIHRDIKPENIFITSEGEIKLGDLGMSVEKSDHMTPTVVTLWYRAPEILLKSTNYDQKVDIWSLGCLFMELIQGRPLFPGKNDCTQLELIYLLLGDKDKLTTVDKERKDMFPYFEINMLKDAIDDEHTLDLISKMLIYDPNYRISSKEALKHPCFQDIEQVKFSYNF
Assay [7] deals with Protein kinase 7 (PK7), Plasmodium falciparum 3D7 (PF3D7_0213400) (UniProt Q7YTF7). The experiment in a line: inhibition of Plasmodium PK7 catalytic activity – biochemical, TCAMS antimalarial set, Kinase-Glo luminescence (AID 1159587). Conditions: recombinant PfPK7, Kinase-Glo ATP depletion luminescence.
Protein kinase 7 (PK7), Plasmodium falciparum 3D7 (PF3D7_0213400), sequence (Q7YTF7 1-343): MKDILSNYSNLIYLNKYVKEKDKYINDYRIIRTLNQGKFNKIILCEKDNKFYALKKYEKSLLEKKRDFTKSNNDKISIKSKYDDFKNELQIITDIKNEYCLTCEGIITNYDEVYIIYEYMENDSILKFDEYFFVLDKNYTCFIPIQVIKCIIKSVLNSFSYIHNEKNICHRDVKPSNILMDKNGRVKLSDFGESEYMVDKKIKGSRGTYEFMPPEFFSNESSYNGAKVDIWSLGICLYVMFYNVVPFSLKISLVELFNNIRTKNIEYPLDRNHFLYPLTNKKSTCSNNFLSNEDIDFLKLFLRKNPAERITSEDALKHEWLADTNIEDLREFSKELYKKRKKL
In assay [8] the target is Calcium-dependent protein kinase 4 (Plasmodium falciparum (isolate 3D7)) (UniProt Q8IBS5). The experiment in a line: PfCDPK4 kinase inhibitors, biochemical, TCAMS library (AID 1159588; cut-off not given, nearly all actives have IC50 up to about 0.91 µM). Conditions: recombinant PfCDPK4, Kinase-Glo ATP depletion luminescence.
Calcium-dependent protein kinase 4 (Plasmodium falciparum (isolate 3D7)), sequence (Q8IBS5 whole entry, looked up): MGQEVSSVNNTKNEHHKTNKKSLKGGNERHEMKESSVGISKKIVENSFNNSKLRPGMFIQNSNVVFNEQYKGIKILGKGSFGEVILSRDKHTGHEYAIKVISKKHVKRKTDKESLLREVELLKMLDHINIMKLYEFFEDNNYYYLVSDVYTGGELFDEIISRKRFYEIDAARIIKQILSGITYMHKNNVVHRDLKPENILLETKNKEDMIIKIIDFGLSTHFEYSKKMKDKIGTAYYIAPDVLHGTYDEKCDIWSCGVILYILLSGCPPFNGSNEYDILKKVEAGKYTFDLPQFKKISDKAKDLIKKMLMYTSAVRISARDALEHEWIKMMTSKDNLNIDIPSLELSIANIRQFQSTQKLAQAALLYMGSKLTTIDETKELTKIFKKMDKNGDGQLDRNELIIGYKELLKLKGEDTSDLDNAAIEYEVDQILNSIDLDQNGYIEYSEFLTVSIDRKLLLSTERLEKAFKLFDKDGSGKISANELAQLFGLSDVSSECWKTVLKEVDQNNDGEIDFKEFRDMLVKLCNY

Our source for the growth inhibition, inhibition and outcome values is PubChem BioAssay.

Unmarked numbers belong to inactive results. For part of these data: Measured potencies and affinities stand elsewhere. Activity calls are given as the source filed them. Unless noted, no rule for the calls is given here.

For orientation: inhibition means the drop in the measured response relative to a control, in per cent.

Calcium-dependent protein kinase 1 (Plasmodium falciparum (isolate 3D7)), sequence (P62344 whole entry, looked up): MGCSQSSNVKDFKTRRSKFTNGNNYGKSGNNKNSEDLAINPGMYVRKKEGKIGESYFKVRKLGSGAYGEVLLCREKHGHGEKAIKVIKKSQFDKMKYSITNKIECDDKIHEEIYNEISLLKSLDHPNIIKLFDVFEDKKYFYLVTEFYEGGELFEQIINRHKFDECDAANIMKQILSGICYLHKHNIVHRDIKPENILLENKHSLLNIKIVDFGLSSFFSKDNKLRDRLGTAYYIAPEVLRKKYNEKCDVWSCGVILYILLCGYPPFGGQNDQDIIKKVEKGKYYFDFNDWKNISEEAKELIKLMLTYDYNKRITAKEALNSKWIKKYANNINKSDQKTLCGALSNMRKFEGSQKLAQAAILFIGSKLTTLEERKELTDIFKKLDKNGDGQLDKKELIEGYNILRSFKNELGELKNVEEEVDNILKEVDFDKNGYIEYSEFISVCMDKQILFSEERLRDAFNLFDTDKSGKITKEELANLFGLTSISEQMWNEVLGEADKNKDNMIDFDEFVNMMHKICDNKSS

As to `Cc1ccc(CN2CCC(Oc3cccc(NC(=O)c4ccc(C(F)(F)F)cc4)c3)CC2)cc1`, the growth inhibition in assay [1] is 15%; in assay [4], 92% (active). For the same molecule, the inhibition in assay [2] is 37%; in assay [3], -1%. Moreover, the outcome in assay [5], in assay [6], in assay [7] and in assay [8] was inactive.
As to `CC1CCCN(Cc2c(O)ccc3c(=O)c(-c4nc5ccccc5s4)c(N)oc23)C1` (stereo not drawn), the growth inhibition in assay [1] was 99% (active); in assay [4], 100% (active). In addition, the inhibition in assay [2] was 20%; in assay [3] it was -2%. In addition, the result in assay [5], in assay [6], in assay [7] and in assay [8] was inactive.
As for `Nc1ccc(-c2ccc3ccnc(N)c3c2)cc1`, the growth inhibition was 68% (active) in assay [1] and 102% (active) in assay [4]. Besides, the inhibition was 38% in assay [2] and -1% in assay [3]. The outcome in assay [5], in assay [6], in assay [7] and in assay [8] was inactive.
For `COc1ccc(OCCCCON2C(N)=NC(N)=NC2(C)C)cc1`, the growth inhibition in assay [1] was 95% (active); in assay [4], 92% (active). Besides, the inhibition in assay [2] was 54% (active); in assay [3], 4%. In addition, the outcome in assay [5], in assay [6], in assay [7] and in assay [8] was inactive.
In the case of `CCc1c(CCNCCCCCCNCCc2ccc([N+](=O)[O-])cc2)ccc(O)c1O`, the growth inhibition in assay [1] was 23%; in assay [4], 94% (active). The values for the inhibition in assay [2] and in assay [3] were 5% and -1%, respectively. Besides, the outcome in assay [5], in assay [6], in assay [7] and in assay [8] was inactive.
As to `Cc1cc(=O)c2cc(Oc3cccc(OC(F)(F)F)c3)ccc2[nH]1`, the growth inhibition in assay [1] is 80% (active); in assay [4], 90% (active). Also, the figures for the inhibition in assay [2] and in assay [3] were 9% and 2%, respectively. The result in assay [5], in assay [6], in assay [7] and in assay [8] was inactive.
With `COc1ccc(-c2cccc(NC(=O)c3cccc(Cl)c3)c2)cc1CN(C)CCN(C)C`, the figures for the growth inhibition in assay [1] and in assay [4] were 73% (active) and 101% (active), respectively. Further, the figures for the inhibition in assay [2] and in assay [3] were 32% and 4%, respectively. Moreover, the outcome in assay [5], in assay [6], in assay [7] and in assay [8] was inactive.
With `Cc1cccc(NC(=O)c2ccc(C(=O)NC3CCN(CC4CCCCC4)C3)cc2)c1` (stereo not drawn), the values for the growth inhibition in assay [1] and in assay [4] were 3% and 88% (active), respectively. Moreover, the results for the inhibition in assay [2] and in assay [3] were 17% and -3%, respectively. Moreover, the result in assay [5], in assay [6], in assay [7] and in assay [8] was inactive.
For `C=CCc1cc(Br)ccc1OCCCON1C(N)=NC(N)=NC1(C)C`, the growth inhibition is 97% (active) in assay [1] and 95% (active) in assay [4]. Moreover, the inhibition is 61% (active) in assay [2] and 2% in assay [3]. The outcome in assay [5], in assay [6], in assay [7] and in assay [8] was inactive.
In the case of `COc1ccc(Cl)cc1-c1nc(C(=O)NCCN2CCCCC2)c(C(C)C)s1`, the growth inhibition was 37% in assay [1] and 100% (active) in assay [4]. The inhibition in assay [2] is 14%; in assay [3], -3%. Also, the outcome in assay [5], in assay [6], in assay [7] and in assay [8] was inactive.
Consider `Cc1[nH]nc2ccc(-c3cc(OC[C@@H](N)Cc4ccccc4)cnc3-c3ccccc3OCc3cccc(F)c3)cc12`, for which the growth inhibition in assay [1] and in assay [4] was 91% (active) in each case. Moreover, the inhibition in assay [2] is 55% (active); in assay [3], -2%. For the same molecule, the result in assay [5], in assay [6], in assay [7] and in assay [8] was inactive.
For the molecule `CN(C)CCC(O)C=C(c1ccc(Cl)cc1)c1ccc(Cl)cc1` (stereo not drawn), the figures for the growth inhibition in assay [1] and in assay [4] were 85% (active) and 93% (active), respectively. In addition, the inhibition was 33% in assay [2] and 1% in assay [3]. Moreover, the outcome in assay [5], in assay [6], in assay [7] and in assay [8] was inactive.
`COc1cc(C)cc(CN2CCC(Cc3ccccc3)CC2)c1O`: the growth inhibition in assay [1] is 94% (active); in assay [4], 97% (active). For the same molecule, the inhibition is 35% in assay [2] and 0% in assay [3]. Moreover, the outcome in assay [5], in assay [6], in assay [7] and in assay [8] was inactive.
Turning to `N#Cc1cncc(-c2nc3c(N4CCC(Cc5ccccc5)CC4)cccc3n2CCNCc2ccccc2)c1`, the growth inhibition in assay [1] and in assay [4] was 99% (active) throughout. In addition, the inhibition was 2% in assay [2] and -1% in assay [3]. Further, the result in assay [5], in assay [6], in assay [7] and in assay [8] was inactive.
Turning to `NC(N)=Nc1ccc(Cc2ccc(N=C(N)N)cc2)cc1`, the growth inhibition in assay [1] was 94% (active); in assay [4], 93% (active). In addition, the inhibition in assay [2] was 35%; in assay [3], -1%. Besides, the outcome in assay [5], in assay [6], in assay [7] and in assay [8] was inactive.
As to `CCCc1nc2c(N3CCCN(C(=O)NC4CCCCC4)CC3)cccc2n1Cc1ccccn1`, the growth inhibition in assay [1] was 10%; in assay [4], 89% (active). For the same molecule, the inhibition in assay [2] was 10%; in assay [3] it was 5%. Moreover, the outcome in assay [5], in assay [6], in assay [7] and in assay [8] was inactive.
Take `Cn1c(NC(=O)c2ccc(CNC(=O)c3ccc(O)c(-c4ccc(Cl)c(Cl)c4)c3)cc2)nc2ccccc21`: the growth inhibition in assay [1] was 74% (active); in assay [4], 94% (active). The inhibition is 20% in assay [2] and -1% in assay [3]. The outcome in assay [5], in assay [6], in assay [7] and in assay [8] was inactive.
Turning to `COc1ccc(CNCc2ccc(-c3ccc(-c4nc5c(C)cccc5[nH]4)s3)cc2)cc1`, the growth inhibition in assay [1] was 89% (active); in assay [4], 100% (active). Further, the inhibition is 54% (active) in assay [2] and 3% in assay [3]. Also, the outcome in assay [5], in assay [6], in assay [7] and in assay [8] was inactive.
Turning to `O=C(Nc1cccc(CN2CCN(C(=O)c3cccc(F)c3)CC2)c1)c1cccs1`, the growth inhibition in assay [1] and in assay [4] was 95% (active) throughout. In addition, the inhibition is 17% in assay [2] and 1% in assay [3]. For the same molecule, the outcome in assay [5], in assay [6], in assay [7] and in assay [8] was inactive.
Take `CCCCCCNC(=O)C1Cc2c([nH]c3cc(Cl)ccc23)C2(CCN(CCC)CC2)N1` (stereo not drawn): the growth inhibition in assay [1] is 18%; in assay [4], 92% (active). The inhibition in assay [2] was 8%; in assay [3], 0%. For the same molecule, the result in assay [5], in assay [6], in assay [7] and in assay [8] was inactive.
As for `O=C(Nc1cc(Cl)cc(Cl)c1)c1cc(Cl)c(=O)n(Cc2ccc(Cl)cc2)c1`, the growth inhibition in assay [1] was 57% (active); in assay [4], 89% (active). Besides, the inhibition in assay [2] and in assay [3] was 7% throughout. In addition, the result in assay [5], in assay [6], in assay [7] and in assay [8] was inactive.
